Screening data as filed in PubChem.
aSyn UTR act = Activators working through SNCA 5'UTR binding (MLPCN); alpha-synuclein 5'UTR reporter, activators screen; activity score, % (tested at 7.5 µM), hits read low; 300,000 tested, 7.1% active; in the data active = activity score below about -60%
Hits are given with their value; . = inactive. Not all results are given here.

SMILES | aSyn UTR act
CC(C)OC(=O)c1ccc(NC(=O)c2ccccc2)cc1 | -78
CCC(=O)NC(=S)Nc1ccc2oc(-c3ccc(OC)cc3)nc2c1 | -168.6
CCOC(=O)c1ccc(NC(=O)Nc2ccccn2)cc1 | -90
O=C(Nc1ccc(Cl)c(Cl)c1)Nc1ccc(N2CCCC2)c(S(=O)(=O)Nc2ccccc2Cl)c1 | .
Nc1nc2ccccc2n1/N=C/c1ccc2c(c1)OCO2 | -192.1
COc1cccc(C(=O)Nc2nnc(-c3ccccc3)s2)c1 | -224
COc1cc(OC)cc(C(=O)Oc2c(CN3CCOCC3)cc(Cl)c3cccnc23)c1 | .
CCOc1ccc(-c2noc(CCC(=O)O)n2)cc1 | .
Cc1ccc(-c2cn(-c3ccccc3)c(=S)[nH]2)cc1C | -94
Cc1cc(C)c2[nH]c(C(=O)Nc3ccc4c(c3)OCO4)cc2c1 | -65.9
CCOC(=O)CNC(=O)c1ccc(SCC)cc1 | -91.5
Clc1ccc(/C=N/Nc2nnc(-c3ncc[nH]3)c3ccccc23)cc1 | -169.1
Cc1cc(Cl)ccc1Nc1ncccc1C(N)=O | -154
O=c1oc2ccccc2cc1-c1csc(Nc2nc3ccc(F)cc3s2)n1 | -115
O=C(NCCc1ccccc1)c1c(F)cccc1F | -115
O=C(NC1CCCCCC1)c1cc2c(=O)n3ccccc3nc2s1 | -85
Clc1cccc(CSc2ccc(-c3ccco3)nn2)c1 | -83.5
Cc1ccc(CSC2=Nc3ccccc3C3=NC(CC(=O)NCc4ccco4)C(=O)N23)cc1 (centres undefined) | -73.4
COc1cc(OC)c2c(=O)cc(-c3ccccc3)oc2c1 | -102.2
c1ccc(NCc2nc(-c3ccccc3)no2)cc1 | -133
O=C(COc1ccccc1[N+](=O)[O-])Nc1ccc2c(c1)OCO2 | -133
Cc1ccc(C2=N/C(=C\N3CCCCC3)C(=O)O2)cc1 | -105
CC(=O)c1c(C)nc(-c2ccc(Cl)cc2)nc1N=CN(C)C | -128.1
Cc1ccc2nc(N/C(=N/S(=O)(=O)c3ccc(F)cc3F)c3ccccc3)sc2c1 | -108
COc1ccc(NC(=O)CN(C)C(=O)/C=C/c2ccc(S(=O)(=O)N3CCCCCC3)cc2)cc1 | .
SMILES | aSyn UTR act
Cc1scc(C(=O)N/N=C/c2ccsc2)c1C | -162
CC(=O)c1sc(Nc2cccc(C)c2)nc1C | -165
Cc1csc(=N)n1-c1ccc(Cl)cc1 | -144
COc1cc2ccccc2cc1C(=O)Nc1ccc(Br)cn1 | -175
CCC(=O)N/C(N)=N/c1nc(C)c2cc(OC)ccc2n1 | -107
Cc1ccc(C(=O)Nn2cnc3ccccc3c2=O)cc1C | -115
CN(C)S(=O)(=O)c1cccc(NC(=O)c2cc3ccccc3o2)c1 | -122
CCCc1cc(=O)n2[nH]c(-c3ccc(Br)cc3)cc2n1 | -87.3
COc1ccc(NC(=O)Nc2ccccc2SC)cc1 | -113
CNC(C)C#Cc1ccc2c(=O)c3cc(C)c(C)cc3oc2c1 (centres undefined) | -227
COc1cccc(NC(=O)c2cnc(SCC(=O)NCc3ccc4c(c3)OCO4)n(C)c2=O)c1 | -82.2
CC(C)n1c(/C=C/[C@@H](O)C[C@@H](O)CC(=O)O)c(-c2ccc(F)cc2)c2ccccc21 | .
CN1CCN(Cc2nc(N)nc(Nc3ccc4c(c3)OCCO4)n2)CC1 | -91
Cc1ccc(NC(=O)C2=C(O)CCn3c2nc2ccccc23)cc1 | -131.1
Cc1ccc(C(=O)O/N=C(\N)c2ccc(Br)cc2)cc1 | -215
COc1cc(C(=O)Nc2ccc3c(c2)OCCO3)ccc1OC(C)C | -163.1
Cc1ccc2c(Cl)c(C(=O)Nc3ccc4c(c3)OCO4)sc2c1 | -148.3
CC1CCN(C(=O)c2cc(-c3ccco3)on2)CC1 | -140
COC(=O)c1ccc(N=NN2CCOCC2)cc1 | -147
O=[N+]([O-])c1ccc2c(c1)nc1n2CCN(c2ccccc2)C1 | -125
COc1ccc(CN(C(=O)c2cc3ccccc3oc2=O)C2CCS(=O)(=O)C2)cc1OC (centres undefined) | -115
CC1=NN(C(N)=S)C(=O)C1N=Nc1ccc(Br)cc1 (centres undefined) | -115
C(=C\c1nc(-c2cccnc2)no1)/c1ccccc1 | -153.5
CCOc1ccc(N2C(=O)C(Cl)=C(Nc3ccccc3O)C2=O)cc1 | -183.7
Cc1cc(C(=O)Nc2nc3ccc(S(C)(=O)=O)cc3s2)c(C)o1 | -108
SMILES | aSyn UTR act
Cc1nc(NC(=O)c2ccc(Cl)cc2)nc2cc3c(cc12)OCO3 | -84.1
COc1ccc(N2Nc3n[nH]c(N)c3N2)cc1 | -72.8
Cc1ccc(CNc2ccc3c(c2)OCO3)c(C)c1 | -98
Cc1cc(C)c(OCC(=O)Nc2ccc3c(c2)OCO3)cc1C | -112
CC1CCCC(NC(=O)c2ccc3c(c2)OCO3)C1C (centres undefined) | -65.2
FC(F)(F)c1cc(-c2ccco2)nc(NCCc2ccccc2)n1 | -92
S=C(NCc1ccco1)Nc1ccc(Cl)cc1Cl | -107.8
Clc1ccc(-c2n[nH]c3c2Cc2ccccc2-3)cc1Cl | -66
CC(=O)Nc1cc(C(=O)OCC(=O)c2ccc(C)cc2)ccc1C | -151.0
Nc1nc(-c2ccc(-c3ccccc3)cc2)cs1 | -186
Cc1cc(O)cc(O)c1-c1onc(C(F)(F)F)c1-c1cscn1 | -78
Cc1cccc(-c2nnc(-c3ccccc3)o2)c1 | -127
Cc1ccccc1-c1nnc(-c2ccccc2)o1 | -138
CCOc1cc(/C=N/Nc2ncnc(Cl)c2N)ccc1O | -89
Cc1occc1C(=O)NNC(=O)c1ccccc1F | -82
COc1ccc(F)cc1CN1CCN(c2ncnc3scc(-c4ccccc4)c23)CC1 | .
COC(=O)c1ccc(NS(=O)(=O)NC(=O)c2cn(C)c3ccccc23)cc1 | -84.3
COc1ccc(-n2ncc3c(N(C)C4CCCCC4)ncnc32)cc1 | .
Cc1ccc(-c2csc(NC(=O)C[n+]3cc(-c4ccccc4)n4c3CCC4)n2)cc1 | -117
COc1ccc(-c2nc(-c3cccc(C)c3)nc(N3CCN(C)CC3)c2C#N)cc1 | .
CCCCNC(=S)N/N=C/c1cccc(OCC)c1O | -73
C=CCn1c(N)c(C(=O)Nc2ccccc2)c2nc3ccccc3nc21 | .
COC(=O)c1sccc1NC(=O)c1ccc(OC)cc1OC | -98.2
CCOC(=O)c1sc(=NC(=O)c2cccc(C)c2)n(C)c1C | -151
Cc1ccc(-c2nc(NC(=O)c3nn(C)cc3[N+](=O)[O-])sc2C)cc1 | .
SMILES | aSyn UTR act
CN1CCC(Oc2ccc(Sc3ccccc3)cc2)CC1 | -77
Sc1oc(-c2ccccc2)cc1C=Nc1ccccc1 | -117
CCc1nnc(NC(=O)CSc2ccc(-c3nc4ccccc4[nH]3)cn2)s1 | -186.8
COc1ccc(OCc2cccc(C(=O)NN)c2)cc1 | .
O=C(CCCN1C(=O)/C(=C/c2ccccc2Cl)SC1=S)NNC(=O)c1ccc(Cl)cc1Cl | .
O=C(CN1CCCC1)Nc1ccc(NC(=O)Nc2ccccc2Cl)cc1 | -126
Cc1cccc(/C=N/c2sc3c(c2C#N)CCN(Cc2ccccc2)C3)c1O | -74
C(=N\Nc1nc(-c2ccccc2)cs1)/c1ccco1 | -351
CCSc1nnc(NC(=O)c2csc(C)c2)s1 | -176
CC(=O)c1c(C)[nH]c(C(=O)Nc2nc(-c3ccccc3)c(C)s2)c1C | -76
Cc1nn(CC(=O)c2ccccc2Cl)c(C)c1[N+](=O)[O-] | -177
CN1CCN(CC/C=C2/c3ccccc3Sc3ccc(S(=O)(=O)N(C)C)cc32)CC1 | -97
Cc1ccc(-c2csc(N/N=C/c3ccco3)n2)cc1 | -232
N/C(=N\OC(=O)c1cccc(Br)c1)c1ccc(Br)cc1 | -96
